Bioassay records deposited in PubChem BioAssay by several laboratories.
CYP2C9 inh: inhibitors of human CYP2C9. hit rate 20% among 96,000. inhibition, % at 5 µM. CYP2C9 Supersomes, luciferin-H conversion, luminescence. P11712;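 active = blocking of liver enzyme CYP2C9 beyond about 50% at 5 µM, limit read from the data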
Target sequence (P11712 whole entry, looked up): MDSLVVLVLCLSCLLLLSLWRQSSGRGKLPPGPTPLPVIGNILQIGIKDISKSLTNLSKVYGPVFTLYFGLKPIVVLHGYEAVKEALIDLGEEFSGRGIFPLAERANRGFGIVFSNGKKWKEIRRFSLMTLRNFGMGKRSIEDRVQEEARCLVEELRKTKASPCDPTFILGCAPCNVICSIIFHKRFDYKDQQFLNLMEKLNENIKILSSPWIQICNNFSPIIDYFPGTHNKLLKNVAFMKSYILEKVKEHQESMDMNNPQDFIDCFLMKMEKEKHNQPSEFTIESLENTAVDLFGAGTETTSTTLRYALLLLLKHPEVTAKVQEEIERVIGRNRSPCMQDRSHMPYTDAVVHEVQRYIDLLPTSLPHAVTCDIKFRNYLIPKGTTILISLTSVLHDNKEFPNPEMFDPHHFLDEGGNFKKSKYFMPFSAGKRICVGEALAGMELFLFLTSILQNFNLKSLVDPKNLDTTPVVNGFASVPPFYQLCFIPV
F-actin modifier: alters cytoskeleton assembly in HUVEC cells. HUVEC TNFa F-actin phalloidin imaging, high content. inhibition, % at 2 µM. hit rate 0.18% among 91,000. AID 836;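 active = inhibition above the batch mean plus 3 SD and confirmed as a hit by visual image inspection, cut at about 30% in these data, passing the limit was not always enough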
E-sel TNF inh: TNF alpha driven E-selectin expression inhibition; HUVEC TNFa-induced E-selectin immunofluorescence, high content; inhibition, % at 2 µM; hit rate 0.71% among 120,000;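 active = inhibition above the batch mean plus 3 SD, and confirmed as a hit on visual image review, cut at about 43% in these data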;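 note: 0% = TNF-stimulated DMSO wells and 100% = unstimulated control wells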
CYP2C19 activ: cytochrome P450 2C19 (human) activation; P33261; recombinant CYP2C19, luciferin-H EGE luminescence; stronger effect = higher value; 0 = fully inhibited enzyme, 1 = untreated enzyme; activation factor at 5 µM; 96,000 tested, under 10 active; AID 1025;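 active = activation factor of at least 2 at 5 µM in the primary screen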;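 note: 0 = wells with 2.5 mM tranylcypromine and 1 = vehicle-only wells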
CYP2C9 act: CYP2C9 (human) activation | P11712 | recombinant CYP2C9, luciferin-H conversion, luminescence; stronger effect = higher value; factor 1 = untreated enzyme, 0 = blocked | activation factor at 5 µM | hit rate 1.4% among 96,000;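 active = activation factor of 2 or more for CYP2C9 at a 5 µM dose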;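 note: 0 = sulfaphenazole-blocked wells and 1 = vehicle-only wells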
CYP2C19 inh: human CYP2C19 inhibition. P33261. CYP2C19 Supersomes, luciferin-H EGE luminescence, 30 min. inhibition, % at 5 µM. hit rate 21% among 96,000;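 active = CYP2C19 inhibition above a set limit at 5 µM in the primary screen, cut at about 50% in these data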;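 note: plate controls were negative control wells for no effect and 2.5 mM tranylcypromine positive control for full effect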
* hit, by the source's call. Most compounds without a hit are left out; they make up all but 22% or so of the library.

Screening CC1CC(C)CN(C(=O)CSc2nc(Cc3cccs3)nc3ccccc23)C1 (configuration not stated) returned CYP2C9 inh 72*, CYP2C19 activ 0.7, CYP2C9 act 0.3 and CYP2C19 inh 28.
Screening O=C(c1ccco1)N1CCN(C(=O)c2cc3sccc3n2Cc2ccccc2)CC1 returned CYP2C9 inh 89*, F-actin modifier -65, E-sel TNF inh 12, CYP2C19 activ 0.8, CYP2C9 act 0.1 and CYP2C19 inh 20.
Cc1cccc(NC(=O)CSc2nnnn2C)n1 was read as CYP2C9 inh -18, F-actin modifier -24, E-sel TNF inh -32, CYP2C19 activ 1.1, CYP2C9 act 1.2 and CYP2C19 inh -11.
`Cc1cccc2sc(NC(=O)CCNS(=O)(=O)c3cccc4nonc34)nc12` gave CYP2C9 inh 58*, E-sel TNF inh -16, CYP2C19 activ 0.3, CYP2C9 act 0.4 and CYP2C19 inh 72*.
COc1ccccc1NC(=O)c1csc2c1CCCC2 was read as CYP2C9 inh -144, F-actin modifier 1, CYP2C19 activ 0.6, CYP2C9 act 2.4* and CYP2C19 inh 38.
`CCC(=O)N(Cc1cc2cccc(C)c2[nH]c1=O)c1ccccc1OC` gave CYP2C9 inh 24, F-actin modifier 5, E-sel TNF inh -2, CYP2C19 activ 0.8, CYP2C9 act 0.8 and CYP2C19 inh 17.
Screening Cc1ccc(-c2nc3ccccc3c(C(=O)NCc3cccs3)c2C)cc1 returned CYP2C9 inh 95*, F-actin modifier -6, E-sel TNF inh -23, CYP2C19 activ 0.1, CYP2C9 act 0.1 and CYP2C19 inh 87*.
Screening CCCCNC(=O)c1onc(CSc2ccc(F)cc2)c1C(=O)O returned CYP2C9 inh 58*, F-actin modifier 12, E-sel TNF inh -17, CYP2C19 activ 0.9, CYP2C9 act 0.4 and CYP2C19 inh 6.
For Cc1nnc(SCC(=O)NCc2ccco2)n1-c1ccccc1 the results were CYP2C9 inh -14, F-actin modifier 18, E-sel TNF inh -3, CYP2C19 activ 1.2, CYP2C9 act 1.1 and CYP2C19 inh -16.
O=C(CSc1ccc(Br)cc1)Nc1ccccc1Oc1ccccc1 was read as E-sel TNF inh 13.
Screening O=C(O)C1C2C=CC3(CN(CC(O)COc4ccccc4)C(=O)C13)O2 (configuration not stated) returned CYP2C9 inh -4, F-actin modifier -23, E-sel TNF inh 10, CYP2C19 activ 1, CYP2C9 act 1 and CYP2C19 inh -3.
For O=C(Nc1ccc(F)cc1F)NC1CCN(S(=O)(=O)c2ccc(F)cc2)CC1 the results were E-sel TNF inh -34.
Screening O=C(CN1CCOCC1)OCCCC1CCCCC1 returned CYP2C9 inh 8, F-actin modifier -21, CYP2C19 activ 0.3, CYP2C9 act 0.9 and CYP2C19 inh 73*.
`Cn1cnnc1SCc1ccc(F)c2ccccc12` gave CYP2C9 inh -13, F-actin modifier -33, E-sel TNF inh -9, CYP2C19 activ 0.4, CYP2C9 act 1.1 and CYP2C19 inh 56*.
Screening COc1cccc(-c2nc(-c3ccccn3)no2)c1OC returned CYP2C9 inh 38, F-actin modifier 16, E-sel TNF inh 10, CYP2C19 activ 0.1, CYP2C9 act 0.6 and CYP2C19 inh 90*.
Screening C=CCn1c(SCC(=O)Nc2nnc(CC)s2)nnc1-c1ccco1 returned CYP2C9 inh 45, E-sel TNF inh -37, CYP2C19 activ 0.9, CYP2C9 act 0.5 and CYP2C19 inh 8.
For CCc1ccc2[nH]cc(C(=O)OCCOC)c(=O)c2c1 the results were CYP2C9 inh 18, E-sel TNF inh -16, CYP2C19 activ 0.9, CYP2C9 act 0.8 and CYP2C19 inh 6.
For Cc1cccc(N2CCN(C(=O)C(C)n3nc(C)n4c(cc5occc54)c3=O)CC2)c1C (configuration not stated) the results were CYP2C9 inh 68*, F-actin modifier 3, E-sel TNF inh 27, CYP2C19 activ 0.9, CYP2C9 act 0.3 and CYP2C19 inh 9.
